# Experimental data taken from PubChem BioAssay (Tox21).
# Values without a mark were called inactive. Results filed as inconclusive are left out. Entries that show only a call come without a potency. Active and inactive are the calls of the source. Unless noted, calls come from the whole dose curve; as a rule, active = well fitted curve in the direction sought with a large enough effect in the repeat runs; inconclusive = weak or mixed curves; inactive = no such curve, though single readings can be large; an effect the other way counts as inactive or inconclusive.
# Columns and labels:
# [1] = qHTS assay to identify small molecule antagonists of the sonic hedgehog signaling (Shh) pathway (AID 1259369; calls by dose curve; note: nearly all actives have a fitted effect of over 45% in size; note: potency is the fitted concentration of half-maximal effect)
# Summary of the method: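 Conditioned medium drives Shh signalling in 3T3Gli1-Luc cells; compounds in DMSO co-applied, 24hr at 37 C, then luciferase luminescence.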
# [2] = target: Estrogen receptor beta (Homo sapiens) (UniProt Q92731); test: qHTS assay to identify small molecule agonists of the estrogen receptor beta (ER-beta) signaling pathway (AID 1259377; active = well fitted activation curve with a large enough effect in the signal ratio in the repeat runs, not every such curve was filed as active; the % refers to the signal ratio)
# Sequence of Estrogen receptor beta (Homo sapiens) (Q92731 whole entry, looked up): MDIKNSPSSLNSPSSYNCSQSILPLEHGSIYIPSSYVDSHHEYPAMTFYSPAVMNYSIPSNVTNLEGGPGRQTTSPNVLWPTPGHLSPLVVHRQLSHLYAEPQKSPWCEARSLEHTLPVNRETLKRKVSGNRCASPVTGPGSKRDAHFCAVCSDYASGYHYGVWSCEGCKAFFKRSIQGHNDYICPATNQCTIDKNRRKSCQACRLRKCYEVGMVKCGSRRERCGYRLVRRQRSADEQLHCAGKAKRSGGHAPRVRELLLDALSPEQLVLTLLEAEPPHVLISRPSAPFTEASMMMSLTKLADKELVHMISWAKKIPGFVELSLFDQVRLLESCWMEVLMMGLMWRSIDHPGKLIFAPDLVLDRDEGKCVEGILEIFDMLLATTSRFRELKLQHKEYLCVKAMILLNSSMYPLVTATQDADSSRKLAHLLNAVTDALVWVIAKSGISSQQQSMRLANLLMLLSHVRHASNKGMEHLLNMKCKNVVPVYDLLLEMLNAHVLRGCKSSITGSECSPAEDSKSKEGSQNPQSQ
# Summary of the method: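 Beta-lactamase reporter readout: fluorescence of LiveBLAzer B/G FRET substrate after 2 h at room temperature, following 16 h compound treatment of ER-beta-UAS-bla HEK293T cells at 37C in 2% charcoal-stripped FBS medium.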
# [3] = qHTS assay to identify small molecule agonists of the estrogen receptor beta (ER-beta) signaling pathway - cell viability counter screen (AID 1259380); note: nearly all actives have a fitted effect of over 30% in size; note: potency is the fitted concentration of half-maximal effect
# Summary of the method: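 Cells used were ER-beta-UAS-bla HEK293T in medium with 2% charcoal-stripped FBS. They were treated for 16 hr at 37C. Viability came from CellTiter-Glo luminescence.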
# [4] = target: Estrogen receptor (Homo sapiens) (UniProt P03372); test: qHTS assay to identify small molecule agonists of the estrogen receptor alpha (ER-alpha) signaling pathway in the presence of an antagonist (AID 1259383; calls by dose curve; note: top concentration of the series differs between compounds; nearly all actives have a fitted effect of over 15% in size)
# Sequence of Estrogen receptor (Homo sapiens) (P03372 whole entry, looked up): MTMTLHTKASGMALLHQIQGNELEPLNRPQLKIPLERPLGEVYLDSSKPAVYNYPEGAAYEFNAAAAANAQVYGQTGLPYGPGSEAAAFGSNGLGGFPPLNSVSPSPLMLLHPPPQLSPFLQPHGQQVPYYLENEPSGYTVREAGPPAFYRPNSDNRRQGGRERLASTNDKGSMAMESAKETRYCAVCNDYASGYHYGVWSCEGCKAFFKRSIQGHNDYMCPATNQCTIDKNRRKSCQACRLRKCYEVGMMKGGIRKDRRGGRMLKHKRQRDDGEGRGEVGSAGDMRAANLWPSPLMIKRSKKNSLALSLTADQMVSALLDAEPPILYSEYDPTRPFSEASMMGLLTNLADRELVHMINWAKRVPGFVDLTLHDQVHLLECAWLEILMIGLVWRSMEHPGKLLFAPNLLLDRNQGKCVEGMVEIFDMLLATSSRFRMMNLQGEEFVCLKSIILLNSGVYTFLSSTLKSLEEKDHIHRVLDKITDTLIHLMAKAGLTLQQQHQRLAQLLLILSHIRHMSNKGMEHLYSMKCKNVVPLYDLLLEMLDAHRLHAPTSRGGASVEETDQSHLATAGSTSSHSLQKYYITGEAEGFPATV
# Summary of the method: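 Using VM7Luc4E2 cells seeded 24hr before treatment, antagonist ICI-182,780 (10.0nM final) was added, followed by compounds at 15 concentrations. Plates incubated 22hr; ONE-Glo luminescence quantified reporter activity.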
# [5] = qHTS assay to identify small molecule agonists or antagonists of the thyroid stimulating hormone receptor (TSHR) signaling pathway - wild type cell line counter screen (AID 1259384; calls by dose curve; note: potency is the fitted concentration of half-maximal effect)
# Summary of the method: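 Wild-type HEK293 cells were plated 18 h at 37 C/5% CO2, pin-dosed with compound plus Ro20-1724 medium, held 30 min at room temperature, then given cAMP-d2 and anti-cAMP-cryptate; fluorescence was read after 1 h. Fifteen concentrations, triplicate.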
# [6] = target: Thyrotropin receptor (Homo sapiens) (UniProt P16473); test: qHTS assay to identify small molecule antagonists of the thyroid stimulating hormone receptor (TSHR) signaling pathway (AID 1259385; calls by dose curve; note: nearly all actives have a fitted effect of over 20% in size)
# Sequence of Thyrotropin receptor (Homo sapiens) (P16473 whole entry, looked up): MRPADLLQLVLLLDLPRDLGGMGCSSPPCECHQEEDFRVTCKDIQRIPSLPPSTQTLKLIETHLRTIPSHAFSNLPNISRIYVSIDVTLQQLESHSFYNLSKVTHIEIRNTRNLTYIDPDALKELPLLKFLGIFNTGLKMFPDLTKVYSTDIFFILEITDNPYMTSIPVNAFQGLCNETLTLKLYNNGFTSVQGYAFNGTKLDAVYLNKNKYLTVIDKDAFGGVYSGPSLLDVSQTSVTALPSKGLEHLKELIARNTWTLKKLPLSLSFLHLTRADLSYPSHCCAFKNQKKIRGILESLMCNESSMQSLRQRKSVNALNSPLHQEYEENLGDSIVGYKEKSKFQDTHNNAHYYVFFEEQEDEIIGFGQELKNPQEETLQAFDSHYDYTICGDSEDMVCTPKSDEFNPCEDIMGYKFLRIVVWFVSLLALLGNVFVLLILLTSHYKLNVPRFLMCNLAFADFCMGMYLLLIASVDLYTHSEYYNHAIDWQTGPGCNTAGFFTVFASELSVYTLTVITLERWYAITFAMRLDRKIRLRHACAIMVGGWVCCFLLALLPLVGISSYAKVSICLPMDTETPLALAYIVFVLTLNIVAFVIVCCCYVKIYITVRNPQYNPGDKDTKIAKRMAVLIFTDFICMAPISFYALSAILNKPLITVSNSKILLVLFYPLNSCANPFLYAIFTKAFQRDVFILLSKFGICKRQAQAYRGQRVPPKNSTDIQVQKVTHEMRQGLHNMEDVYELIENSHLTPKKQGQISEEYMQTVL
# Summary of the method: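 TSHR-HEK293 cells were plated and held 18 h at 37C/5% CO2, then given compound plus Ro20-1724 and stimulated with TSH at 1.5 ng/mL final. After 30 min at room temperature, cAMP was detected with cAMP-d2/anti-cAMP-cryptate (1 h) by fluorescence.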
# [7] = qHTS assay to identify small molecule agonists of the estrogen receptor alpha (ER-alpha) signaling pathway in the presence of an antagonist - cell viability counter screen (AID 1259386);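 note: series mostly up to about 92 µM; cells exposed to compounds for 22 h at 37 °C before the viability read; nearly all actives have a fitted effect of over 30% in size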
# Summary of the method: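 ICI-182,780 at 10.0nM final accompanies the compound titration (15 concentrations, 22hr, 37C) on VM7Luc4E2 cells. The CellTiter-Fluor fluorescence readout runs in the same wells as the luciferase assay.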
# [8] = target: Progesterone receptor (Homo sapiens) (UniProt P06401); test: qHTS assay to identify small molecule agonists of the progesterone receptor (PR) signaling pathway (AID 1346784; calls by dose curve; note: nearly all actives have a fitted effect of over 30% in size)
# Sequence of Progesterone receptor (Homo sapiens) (P06401 whole entry, looked up): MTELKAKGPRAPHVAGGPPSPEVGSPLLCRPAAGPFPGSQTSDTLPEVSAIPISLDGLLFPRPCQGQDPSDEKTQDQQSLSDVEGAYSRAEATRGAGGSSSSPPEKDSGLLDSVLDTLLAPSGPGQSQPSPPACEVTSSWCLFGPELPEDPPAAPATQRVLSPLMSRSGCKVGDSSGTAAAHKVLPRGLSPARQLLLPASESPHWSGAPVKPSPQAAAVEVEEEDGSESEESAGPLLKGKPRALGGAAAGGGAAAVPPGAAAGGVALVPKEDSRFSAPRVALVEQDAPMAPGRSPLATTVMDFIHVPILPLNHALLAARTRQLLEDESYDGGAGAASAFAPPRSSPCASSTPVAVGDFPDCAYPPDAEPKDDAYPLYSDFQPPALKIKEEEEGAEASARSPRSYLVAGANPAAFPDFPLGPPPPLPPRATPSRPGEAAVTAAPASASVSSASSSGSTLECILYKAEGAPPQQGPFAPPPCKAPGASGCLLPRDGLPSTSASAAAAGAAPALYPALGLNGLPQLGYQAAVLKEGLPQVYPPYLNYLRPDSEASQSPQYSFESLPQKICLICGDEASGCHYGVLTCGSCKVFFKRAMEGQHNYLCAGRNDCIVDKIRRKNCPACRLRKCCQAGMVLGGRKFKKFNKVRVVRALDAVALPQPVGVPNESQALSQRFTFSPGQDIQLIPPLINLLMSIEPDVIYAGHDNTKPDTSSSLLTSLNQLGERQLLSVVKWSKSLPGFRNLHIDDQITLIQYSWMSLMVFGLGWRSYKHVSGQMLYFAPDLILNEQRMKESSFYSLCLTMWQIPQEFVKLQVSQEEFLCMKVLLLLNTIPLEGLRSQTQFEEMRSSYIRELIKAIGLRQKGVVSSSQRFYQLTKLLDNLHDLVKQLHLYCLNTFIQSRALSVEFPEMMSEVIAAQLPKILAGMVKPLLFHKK
# Summary of the method: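 HEK 293T PR-UAS-bla reporter cells, 2% charcoal-stripped FBS; 6 hr settle at 37C/5% CO2, compound (DMSO) 16 hr, LiveBLAzer B/G FRET substrate 2 hr RT, fluorescence intensity read.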
# [9] = target: Progesterone receptor (Homo sapiens) (UniProt P06401); test: qHTS assay to identify small molecule antagonists of the progesterone receptor (PR) signaling pathway (AID 1346795; active = well fitted inhibition curve with a large enough effect in the signal ratio in the repeat runs, not every such curve was filed as active; the % refers to the signal ratio; note: potency is the fitted concentration of half-maximal effect)
# Summary of the method: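 Beta-lactamase reporter, HEK293T PR-UAS-bla line; 2% charcoal-stripped FBS; 6 hr pre-incubation, 37C/5% CO2. Compound + R5020 1 nM final, 16 hr. LiveBLAzer B/G FRET substrate, 2 hr RT; fluorescence intensity read.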
# [10] = qHTS assay to identify small molecule antagonists of the progesterone receptor (PR) signaling pathway - cell viability counter screen (AID 1346798); note: series mostly up to about 92 µM; nearly all actives have a fitted effect of over 50% in size
# Summary of the method: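 Luminescence readout (CellTiter-Glo, 30 min, RT) of viability in PR-UAS-bla HEK293T cells exposed to compound and R5020 agonist for 16 hr at 37C, 5% CO2; run in the same wells as the beta-lactamase reporter read.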
# [11] = qHTS assay to identify small molecule agonists of the progesterone receptor (PR) signaling pathway - cell viability counter screen (AID 1346799; calls by dose curve; note: nearly all actives have a fitted effect of over 45% in size; note: potency is the fitted concentration of half-maximal effect)
# Summary of the method: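 HEK293T PR-UAS-bla, 3,000 cells/well, 2% charcoal-stripped FBS; 6 h settle, compound 16 h at 37C/5% CO2; LiveBLAzer 2 h RT, then CellTiter-Glo 30 min RT, luminescence read.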
# [12] = qHTS assay to identify small molecule antagonists of the TGF-beta/Smad signaling pathway - cell viability counter screen (AID 1346824); note: nearly all actives have a fitted effect of over 50% in size
# Summary of the method: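 SBE-bla HEK 293T cells were plated overnight at 37 C, then given compounds in DMSO plus TGF-beta1 (added as 0.25 ng/mL solution) for 5 hr. After the bla read, CellTiter-Glo was added to the same wells and luminescence read after 30 min at room temperature.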
# [13] = qHTS assay to identify small molecule agonists of the TGF-beta/Smad signaling pathway - cell viability counter screen (AID 1346829); note: top concentration of the series differs between compounds; nearly all actives have a fitted effect of over 45% in size
# Summary of the method: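 Here the cytotoxicity of library compounds is measured in SBE-bla HEK 293T cells treated for 5 hr, using CellTiter-Glo added to wells already read for the beta-lactamase reporter.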
# [14] = target: Thyrotropin-releasing hormone receptor (Homo sapiens) (UniProt P34981); test: qHTS assay to identify small molecule antagonists of the thyrotropin-releasing hormone receptor (TRHR) signaling pathway (AID 1346877; active = well fitted inhibition curve with a large enough effect in the repeat runs, not every such curve was filed as active; note: series mostly up to about 51 µM)
# Sequence of Thyrotropin-releasing hormone receptor (Homo sapiens) (P34981 whole entry, looked up): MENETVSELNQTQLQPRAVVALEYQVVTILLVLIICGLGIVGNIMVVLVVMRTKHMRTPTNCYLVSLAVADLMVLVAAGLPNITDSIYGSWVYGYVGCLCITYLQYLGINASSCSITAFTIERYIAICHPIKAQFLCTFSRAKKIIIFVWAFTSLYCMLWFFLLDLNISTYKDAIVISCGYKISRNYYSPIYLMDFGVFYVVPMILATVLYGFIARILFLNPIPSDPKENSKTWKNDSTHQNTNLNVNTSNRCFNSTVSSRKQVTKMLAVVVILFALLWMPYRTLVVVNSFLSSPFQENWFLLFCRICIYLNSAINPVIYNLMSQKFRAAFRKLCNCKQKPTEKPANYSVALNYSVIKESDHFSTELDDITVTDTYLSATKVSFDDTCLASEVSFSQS
# Summary of the method: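 Screening used HEK293 cells engineered with TRHR, with a brief 5 min room-temperature compound exposure preceding addition of TRH to 1 nM. The read-out was kinetic calcium-dye fluorescence, concentration-response from 15 doses in triplicate.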
# [15] = target: Thyrotropin-releasing hormone receptor (Homo sapiens) (UniProt P34981); test: qHTS assay to identify small molecule agonists of the thyrotropin-releasing hormone receptor (TRHR) signaling pathway (AID 1346891; calls by dose curve;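 note: HEK293 cells expressing TRHR with calcium dye readout; series mostly up to about 58 µM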)
# Summary of the method: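 HEK293/TRHR cells, 1500 per well, 18 h 37 °C; Ca dye 2 h 37 °C; pin-tool compound addition (agonist mode); kinetic fluorescence 3 min, 1 s reads; 15 concentrations, triplicate.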
# [16] = qHTS assay to identify small molecule agonists of the androgen receptor (AR) signaling pathway in the presence of an antagonist - cell viability counter screen (AID 1259379); note: nearly all actives have a fitted effect of over 25% in size; note: potency is the fitted concentration of half-maximal effect
# Summary of the method: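 A CellTiter-Fluor read-out measured viability of MDA-kb2 reporter cells (MMTV promoter with AR and GR response elements). Treatment: nilutamide 3.0uM final with compounds at 15 concentrations, 16 hr, 37C, 0% CO2.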
# [17] = qHTS assay to identify small molecule antagonists of the estrogen receptor beta (ER-beta) signaling pathway - cell viability counter screen (AID 1259382); note: nearly all actives have a fitted effect of over 55% in size; note: potency is the fitted concentration of half-maximal effect
# Summary of the method: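 Agonist-stimulated (1nM E2) ER-beta-UAS-bla HEK293T cells are incubated with library compounds for 16 hr at 37C. Cell viability is then assessed in the reporter-assay wells by adding CellTiter-Glo and reading luminescence after 30 min.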
# [18] = target: Estrogen receptor beta (Homo sapiens) (UniProt Q92731); test: qHTS assay to identify small molecule antagonists of the estrogen receptor beta (ER-beta) signaling pathway (AID 1259378; active = well fitted inhibition curve with a large enough effect in the signal ratio in the repeat runs, not every such curve was filed as active; the % refers to the signal ratio; note: potency is the fitted concentration of half-maximal effect)
# Summary of the method: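 ER-beta-UAS-bla HEK293T (GripTite) cells in 2% charcoal-stripped FBS medium were preincubated 6 hr at 37C, dosed with compound, then stimulated with 1 nM E2 (final) for 16 hr; beta-lactamase reporter read by B/G FRET fluorescence after 2 hr substrate loading.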
# [19] = qHTS assay to identify small molecule agonists of the TGF-beta/Smad signaling pathway (AID 1346859; active = well fitted activation curve with a large enough effect in the signal ratio in the repeat runs, not every such curve was filed as active; the % refers to the signal ratio; note: series mostly up to about 77 µM)
# Summary of the method: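 Read-out: fluorescence at 460 and 530 nm (405 nm excitation) after a 2 hr room-temperature incubation with beta-lactamase FRET substrate. SBE-bla HEK 293T cells had been treated with test compounds for 5 hr at 37 C.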
Compound,Potency [1],Potency [2],Potency [3],Potency [4],Potency [5],Potency [6],Potency [7],Potency [8],Potency [9],Potency [10],Potency [11],Potency [12],outcome [13],outcome [14],Potency [15],Potency [16],Potency [17],Potency [18],Potency [19]
Cc1ccc(C(=O)Oc2ccc(C(O)CNC(C)(C)C)cc2OC(=O)c2ccc(C)cc2)cc1 (stereo not given),inactive,inactive,26.6 µM (active),inactive,0.0362 µM (active),inactive,inactive,inactive,inactive,inactive,inactive,inactive,inactive,inactive,inactive,,,,
CN(Cc1ccc(C(C)(C)C)cc1)Cc1cccc2ccccc12,inactive,inactive,26.6 µM (active),inactive,,,inactive,inactive,,,10.6 µM (active),,inactive,inactive,inactive,inactive,23.7 µM (active),,
O=C(O)C1(C(=O)O)CCC1.[NH2-].[NH2-].[Pt+2],inactive,,inactive,inactive,inactive,inactive,inactive,inactive,inactive,inactive,inactive,inactive,inactive,inactive,inactive,inactive,inactive,inactive,
Cc1c(N)cccc1[N+](=O)[O-],inactive,,inactive,inactive,inactive,inactive,inactive,inactive,,inactive,,inactive,inactive,,,inactive,inactive,inactive,
O=[N+]([O-])c1cccc(S(=O)(=O)O)c1,inactive,,24.7 µM (active),,,,inactive,inactive,inactive,,,,inactive,,,62.1 µM (active),inactive,2.2 µM (active),
CCCOC(C(=O)OC1CCN(C)CC1)(c1ccccc1)c1ccccc1,21.1 µM (active),inactive,26.6 µM (active),inactive,inactive,inactive,inactive,inactive,inactive,,,inactive,inactive,,,,,,inactive
c1ccc(C(O[C@H]2CCCN(CCc3ccc4c(c3)OCO4)C2)c2ccccc2)cc1,inactive,inactive,,inactive,inactive,inactive,inactive,inactive,,inactive,,inactive,inactive,inactive,inactive,inactive,inactive,,inactive
COc1cc(Cl)ccc1Oc1ccc(Cl)cc1Cl,inactive,,inactive,inactive,inactive,,inactive,inactive,8.39 µM (active),inactive,inactive,inactive,inactive,inactive,inactive,inactive,inactive,inactive,inactive
